TNAP act mid DEA – human TNAP activation, intermediate phosphate acceptor. activation factor at 20 µM. AID 813. purified TNAP, CDP-star luminescence, 100 mM DEA, 30 min; active compounds read high; scale: 0 levamisole-inhibited, 1 vehicle-only enzyme. 64,000 tested, under 10 active. P05186;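 active = activation factor of at least 2 at 20 µM, relative to controls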
FXIa mix inh – factor XIa (human) inhibition, mixture screen; AID 680; inhibition, % at 5 µM; P03951; actives 0.19% (n = 62,000); purified FXIa, fluorogenic substrate, pooled mixtures;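 also: each value is inhibition by a whole ten-compound pool holding the compound; 0% = enzyme with no mixture and 100% = wells lacking enzyme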
HePTP inhibitor – inhibitors of human HePTP phosphatase; inhibition, % at 20 µM; P35236; recombinant HePTP phosphatase activity, OD absorbance; actives 0.64% (n = 110,000); AID 521; in the data active = inhibition above about 50%;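 also: plate controls were vehicle for no effect and reference inhibitor for full effect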
FXIIa mix inh – inhibitors of human coagulation factor XIIa, pooled mixtures; P00748; purified FXIIa, fluorogenic substrate; inhibition, % at 5 µM; actives 0.2% (n = 62,000); AID 684;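 also: 0% = enzyme without compound and 100% = no enzyme blank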
Target sequence (P00748 20-372 limits assumed): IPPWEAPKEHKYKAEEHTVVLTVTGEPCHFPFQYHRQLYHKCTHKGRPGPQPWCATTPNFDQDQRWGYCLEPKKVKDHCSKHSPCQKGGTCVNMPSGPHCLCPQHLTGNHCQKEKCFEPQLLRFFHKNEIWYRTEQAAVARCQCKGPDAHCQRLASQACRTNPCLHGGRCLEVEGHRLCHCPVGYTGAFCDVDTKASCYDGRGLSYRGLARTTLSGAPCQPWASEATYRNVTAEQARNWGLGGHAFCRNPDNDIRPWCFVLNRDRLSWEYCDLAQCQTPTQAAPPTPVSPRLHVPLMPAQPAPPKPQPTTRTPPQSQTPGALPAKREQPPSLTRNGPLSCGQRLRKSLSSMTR
Target sequence (P00748 373-615 limits assumed): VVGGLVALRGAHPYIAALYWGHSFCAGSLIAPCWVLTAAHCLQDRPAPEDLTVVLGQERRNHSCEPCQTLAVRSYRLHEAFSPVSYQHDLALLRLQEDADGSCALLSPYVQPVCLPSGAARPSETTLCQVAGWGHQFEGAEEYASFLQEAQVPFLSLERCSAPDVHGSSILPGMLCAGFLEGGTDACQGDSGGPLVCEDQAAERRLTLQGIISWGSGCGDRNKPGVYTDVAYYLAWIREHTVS
D1 allo mod – allosterically modulates the human D1 dopamine receptor; HEK293 D1, CRE-luciferase, dopamine EC30 potentiation; actives deviate in either direction; actives 5.9% (n = 58,000); AID 641; B-score at 10 µM;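 active = luminescence count or its row- and column-corrected plate score outside the 99.7% band of the plate's sample wells, on either side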
Calb biofilm kill – kills Candida albicans biofilms; inhibition, % at 6 µM; actives 0.14% (n = 85,000); C. albicans biofilm + clotrimazole, Alamar Blue;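 active = inhibition above 20%; inactive = inhibition below 20%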;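 also: preformed 24 hr biofilms exposed to compound for 48 hr; 0% = biofilm without compound and 100% = blank killed by clotrimazole plus chlorhexidine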
D1 mod confirm – confirmation of human D1 dopamine receptor allosteric modulators | shares compounds with D1 allo mod | HEK293 D1 CRE-luciferase, dopamine EC30 potentiation; active compounds read high | luminescence at 10 µM | actives 88% (n = 2,200) | AID 642;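 active = luminescence in either of two replicates above the same-plate mean plus 3 SD of the low-dose dopamine control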
D1 ag no DA – secondary test of D1 modulators: activity without dopamine; shares compounds with D1 allo mod; HEK293 D1 CRE-luciferase, luminescence, no dopamine; active compounds read high; luminescence at 10 µM; actives 0.8% (n = 1,900); AID 646; in the data active = luminescence above about 3900
Isoprot counter – counter-screen for D1 modulators: isoproterenol response in HEK293 cells; shares compounds with D1 allo mod; HEK293 D1 CRE-luciferase, isoproterenol EC30 counter-screen; active compounds read high; luminescence at 10 µM; actives 63% (n = 2,200);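 active = luminescence in either replicate above plate mean of wells with a partly effective reference agonist dose plus 3 SD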;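 also: isoproterenol raises cAMP through native beta-adrenoceptor Gs so signal bypasses D1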
* marks the source's active call; other numbers are inactive results; . = no result shown. The sample as a whole holds a higher share of hits than the screen did. Rule as the data show it, unless noted: active = inhibition above about 20% (passing the limit was not always enough); inactive = the rest.

SMILES	TNAP act mid DEA	FXIa mix inh	HePTP inhibitor	FXIIa mix inh	D1 allo mod	Calb biofilm kill	D1 mod confirm	D1 ag no DA	Isoprot counter
CCCNc1nc2c(c(=O)[nH]c(=O)n2C)n1CCCc1ccccc1	0.9	4	6	9	1.1	4	.	.	.
CCc1ccccc1NC(=O)C(=O)NCCc1ccc(OC)c(OC)c1	.	.	12	.	.	.	.	.	.
COc1ccc(CCN(Cc2cc3cc(C)ccc3[nH]c2=O)C(=O)N2CCCC2)cc1OC	0.9	8	2	10	9.1*	-1	13088*	1584	3456*
CC(NC(=O)Cn1nc(C(=O)O)c2ccccc2c1=O)c1ccccc1 (stereo unspecified)	1	9	8	8	0.19	2	.	.	.
COc1ccc(-c2cc(C(=O)N3CCc4ccccc4C3)no2)cc1OC	0.9	-3	-12	0	4.6*	3	10752*	1528	3948*
Cc1nc2ccccc2n1CCc1nc2c3ccccc3nc(SCC#N)n2n1	.	.	.	.	.	7	.	.	.
COc1ccc(-c2nc(CSCC(=O)N3CCN(C)CC3)c(C)o2)cc1OC	.	.	.	.	.	10	.	.	.
COc1ccc(CCNC(=O)c2cnn3c(C(F)F)cc(C)nc23)cc1OC	.	.	.	.	.	4	.	.	.
CCOC(=O)c1c(NC(=O)CSc2nnnn2C)sc(C)c1C	0.9	3	3	11	1.7	-2	.	.	.
CC(OC(=O)c1cccnc1SCc1cc(=O)n2ccccc2n1)c1ccccn1 (stereo unspecified)	.	.	.	.	.	9	.	.	.
O=C1C2ON(c3ccccc3)C(c3ccc(F)cc3)C2C(=O)N1c1ccc(N2CCOCC2)cc1 (stereo unspecified)	.	.	-2	.	.	.	.	.	.
COc1cccc(Cn2nnc3c(=O)[nH]c(C4CCCN(C(=O)c5ccccc5Cl)C4)nc32)c1 (stereo unspecified)	1	-6	5	7	3*	.	9972*	.	2912*
CCOc1cc2[nH]c(=O)n(CCCN3CCCC3=O)c(=O)c2cc1OCC	0.9	-2	-1	-15	2.7*	13	6760*	.	2644
Cc1cc(C)nc(NC(=O)C23CC4CC(CC(C4)C2)C3)c1	.	.	9	.	.	.	.	.	.
N#Cc1nc(N2CCCC2)nc(N2CCCC2)n1	0.8	5	3	9	5.6*	-1	16648*	1396	5348*
COC(=O)c1ccc(Oc2cc(C)nc(SC)n2)cc1	0.9	-1	-1	-17	5.3*	4	15492*	1728	3488*
CCOC(=O)CC(=O)Nc1ccc(C(=O)OCC)cc1	1	-4	2	4	4.5*	.	6944	1692	2496
C=CCOc1nc(N2CCCC2)nc(N2CCCC2)n1	0.9	3	2	7	24*	5	26540*	1648	4776*
COc1ccc2nc(NC(=O)CCc3nc(-c4ccccc4F)no3)sc2c1	0.9	3	-3	-14	8.3*	5	7800	1704	2356
CC(=O)NC1C(=O)N=C(SCc2ccccc2)NC1=O (stereo unspecified)	0.9	-2	2	-15	0.0046	1	.	.	.
O=C(NCc1ccccc1)C1CCCCC1	.	.	5	.	.	.	.	.	.
COc1cc(OC)cc(C(=O)NNC(=O)c2ccccc2OC)c1	.	.	-11	.	.	.	.	.	.
N#Cc1nc(-c2ccco2)oc1NCCc1ccccc1	0.8	1	2	4	5.5*	2	13580*	1764	3636*
O=C(CCc1ccccc1)Nc1cccc(I)c1	.	.	4	.	.	.	.	.	.
CCOC(=O)c1cccnc1SCc1cc(=O)n2ccccc2n1	0.9	10	0	1	4.4*	13	10728*	1604	3652*
SMILES	TNAP act mid DEA	FXIa mix inh	HePTP inhibitor	FXIIa mix inh	D1 allo mod	Calb biofilm kill	D1 mod confirm	D1 ag no DA	Isoprot counter
COc1ccc(C2=Nn3c(nnc3-c3cccnc3)SC2)cc1	0.9	5	3	-6	5.6*	11	10056*	1736	3892*
Cc1ccc(-n2ncc(C#N)c2/N=C/N2CCCCCC2)cc1	1	-4	6	0	20*	7	17800*	1536	4284*
COc1ccc(-c2ccc(/C=C3/SC(=S)NC3=O)o2)cc1Cl	.	.	16	.	.	.	.	.	.
COc1cc(NC(=O)COc2cc(C)c(Cl)c(C)c2)c(OC)cc1Cl	.	.	7	.	.	.	.	.	.
O=c1[nH]c2c(s1)C(c1ccccc1)C1C3CCC(C3)C1S2 (stereo unspecified)	0.9	8	6	5	17*	4	21364*	.	4164*
CCCCC(=O)Nc1ncc2c(n1)CC(C)(C)CC2=O	0.9	3	6	5	3*	.	5316	.	2460
CC(C)CCn1c(Sc2nc3ccccc3s2)nc2c1c(=O)[nH]c(=O)n2C	0.9	.	4	.	21*	3	19816*	1612	7068*
Cc1c(C(=O)Nc2ccc3oc(-c4ccccc4Br)nc3c2)cccc1[N+](=O)[O-]	.	.	-9	.	.	.	.	.	.
Nc1ccc(Oc2ccc(N)c(N)c2)cc1	.	.	-2	.	.	.	.	.	.
CCOC(=O)c1ccccc1NC(=O)c1cnccn1	.	.	6	.	.	.	.	.	.
COc1cc(Nc2cc(C)c(C#N)c3nc4ccccc4n23)cc(OC)c1OC	.	.	0	.	.	.	.	.	.
O=C1/C(=C/c2ccc(-c3ccccc3[N+](=O)[O-])o2)SC(=S)N1c1cccc(C(F)(F)F)c1	.	.	-4	.	.	.	.	.	.
COc1ccc(NC(=O)NCCOc2cccc3ccccc23)cc1OC	.	.	5	.	.	.	.	.	.
Nc1nc2n(n1)C(c1cccc(Cl)c1)CC(c1ccc(F)cc1)N2 (stereo unspecified)	0.9	6	-3	11	13*	5	13312*	.	2912*
CCn1cc(C(=O)Nc2ccccc2C(=O)OC)c(=O)c2ccc(C)nc21	0.9	6	5	28	1.1	8	.	.	.
COc1ccc(CN2C(=O)c3cccnc3C2Nc2cc(Cl)ccc2OC)cc1 (stereo unspecified)	0.8	-6	1	5	12*	0	26704*	1696	6624*
N#C/C(=C\c1cn(CC(=O)Nc2ccccc2)c2ccccc12)C(=O)NCc1ccccc1	.	.	0	.	.	.	.	.	.
Cc1cc(Oc2ccccc2)nc(-c2ccccc2)n1	0.9	-1	-8	-3	2.7*	.	6804*	1624	3112*
COC(=O)C1CCN(C(=O)COc2cc3sc(C)nc3c3sccc23)CC1	0.9	2	6	1	0.51	-9	.	.	.
